PI5P4Ka inh = blocks human PI5P4K alpha kinase activity. PI5P4Kalpha enzyme, ADP-Glo luminescence, 60 min; stronger effect = lower value. P48426. 330,000 tested, 1.2% active. AID 652105. max response, %; active means max response of -50% or lower; inconclusive means between -30% and -50%; inactive means -30% or higher; further: value at the top dose of about 77 µM; on the % scale 0 is the no-effect control and ±100 the full control effect
Target sequence (P48426 whole entry, looked up): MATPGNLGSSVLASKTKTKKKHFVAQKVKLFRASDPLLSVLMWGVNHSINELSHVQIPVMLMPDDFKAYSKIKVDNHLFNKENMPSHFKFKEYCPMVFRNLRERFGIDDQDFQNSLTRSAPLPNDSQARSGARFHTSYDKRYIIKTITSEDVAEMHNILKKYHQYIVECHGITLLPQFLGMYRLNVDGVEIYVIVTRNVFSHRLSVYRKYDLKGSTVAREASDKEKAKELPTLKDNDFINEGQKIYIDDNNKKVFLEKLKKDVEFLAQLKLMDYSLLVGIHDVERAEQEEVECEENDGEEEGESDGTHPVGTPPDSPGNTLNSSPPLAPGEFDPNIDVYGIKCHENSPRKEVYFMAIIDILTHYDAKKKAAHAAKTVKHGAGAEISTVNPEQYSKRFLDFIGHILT
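Quantitative HTS of the MLSMR library against PI5P4Kalpha with substrate. ATP added last at 5 microM final; room temperature, 60 minutes. Remaining ATP depleted, ADP converted and read as luminescence.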
PLK1 PBD block = inhibitors of human PLK1 polo-box domain binding | P53350 | Plk1 PBD binding of FITC phosphopeptide, fluorescence polarization | Potency, µM, for the others: max response, negative = inhibition, actives largely listed as inhibitors | 360,000 tested, 2.8% active; further: potency means the concentration at half of the fitted maximal effect; series mostly up to about 57 µM; on the % scale 0 is the no-effect control and ±100 the full control effect; nearly all actives have a fitted effect of over 65% in size
HP1b binding inh = HP1-beta chromodomain-methylated histone interaction inhibition. AlphaScreen HP1-beta / biotin-H3K9me3 peptide binding. Potency, µM (doses to about 114 µM), without a hit: at the top dose activity change, negative = inhibition, hits mostly inhibitors. 390,000 tested, 0.56% active. AID 540317; further: potency means the concentration at half of the fitted maximal effect; nearly all actives have a fitted effect of over 70% in size
Target sequence (P83916 whole entry, looked up): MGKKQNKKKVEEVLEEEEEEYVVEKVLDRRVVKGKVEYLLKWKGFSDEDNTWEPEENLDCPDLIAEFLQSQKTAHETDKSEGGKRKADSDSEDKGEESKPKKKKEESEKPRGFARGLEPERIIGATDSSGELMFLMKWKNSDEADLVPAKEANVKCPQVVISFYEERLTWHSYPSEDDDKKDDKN
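Compound inhibition of the preformed complex between 50 nM HP1-beta and 50 nM biotinylated H3K9me3 peptide was read by AlphaScreen. Buffer was PBS pH 7.4 with 0.01% Tween-20. Incubations ran 30 min at room temperature, with 10 ug/mL donor/acceptor beads.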
BAZ2B block = inhibitors of human BAZ2B bromodomain; Q9UIF8; AlphaScreen BAZ2B-H3K14Ac peptide displacement; Potency, µM (top dose mostly 114 µM), for the others: at the highest dose activity change, negative = inhibition, actives largely listed as inhibitors; 360,000 tested, 4.4% active; further: potency means the concentration at half of the fitted maximal effect; on the % scale 0 is the no-effect control and ±100 the full control effect; nearly all actives have a fitted effect of over 60% in size
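In this displacement format the biotinylated H3(5-23) peptide acetylated at Lys14 serves as ligand at 50 nM, with BAZ2B at 50 nM in PBS pH 7.4 containing 0.01% Tween-20. Donor and acceptor beads are 10 ug/mL final.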
G9a inh = blocks human histone lysine methyltransferase G9a | G9a H3K9 monomethylation, AlphaScreen, 2 h | AID 504332 | Potency, µM (highest dose often 102 µM), for the others: at the top dose activity, negative = inhibition, most hits filed as inhibitors | 350,000 tested, 8.8% active | Q96KQ7; further: potency means the concentration at half of the fitted maximal effect; on the % scale 0 is the no-effect control and ±100 the full control effect; nearly all actives have a fitted effect of over 75% in size
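Compounds were preincubated with 20 nM G9a for 15 min, after which biotinylated H3K9 peptide (500 nM) and SAM (20 uM) started a 2 h room-temperature reaction. Monomethylated product was quantified by antibody-based AlphaScreen chemiluminescence.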
JMJD2A Tudor = inhibitors of human JMJD2A Tudor domain. AlphaScreen JMJD2A-Tudor / H3K4me3 peptide binding. Potency, µM (highest dose often 114 µM), for inactives: top-dose activity change, negative = inhibition, hits mostly inhibitors. 390,000 tested, 4.4% active; further: potency means the concentration at half of the fitted maximal effect; on the % scale 0 is the no-effect control and ±100 the full control effect; nearly all actives have a fitted effect of over 50% in size
Active calls of the source: *; ? = inconclusive; / = not tested or not shown; [ ] = remark or other dose. Compounds with a hit are over-represented: about 12% of the library has one in this group of screens. Unless noted, the call rests on the fitted dose curve; in most records, active means well fitted curve in the direction sought with a large enough effect; inconclusive means small, poorly fitted or top-dose-only effect, or another doubt; inactive means no such curve, though single readings can be large; an effect the other way counts as inactive or inconclusive.

SMILES | PI5P4Ka inh | PLK1 PBD block | HP1b binding inh | BAZ2B block | G9a inh | JMJD2A Tudor
c1cc2c(cnc3cscc32)s1 | -2.8 | 1.1% | 40.8% | -37.2% | 14.1µM* | -9.7%
CC(=O)Nc1ccc(NC(=O)CSC2=NCCS2)cc1 | 5.4 | -22.6% | 58.1% | -1.1% | ? | 3.4%
CCS(=O)(=O)Nc1ccc(C(=O)CC2(O)C(=O)Nc3ccc(Br)cc32)cc1 (stereo not given) | 3.4 | 21.2µM* | 4.2% | -19.7% | -23.4% | 17.8%[11.4 µM]
CCOc1ccc(-c2c(C(=O)N/N=C/C3CCCCC3)nnn2-c2nonc2N)cc1 | -2.4 | -8.8% | 45.0% | ? | 23.7% | -3.8%
Cc1ccc(S(=O)(=O)N2CCN(C(=O)/C=C/c3ccccc3)CC2)cc1C | 5.1 | -5.0% | 0.7% | 5.2% | ? | -20.3%
Clc1ccc(SCCCCn2ccnc2)cc1 | -8.2 | -1.6% | ? | 50.1µM* | ? | 7.94µM*
O=C1C(=O)c2c(ccc3ccccc23)-c2ccccc21 | 7.5 | -20.8% | -4.8% | / | / | ?
O=C(Nc1cccs1)NC1CCCC1 | -4.0 | -11.3% | -0.4% | -32.3% | 31.6µM* | -25.1%
Cc1[nH]c2ccccc2c1NC(=O)CN1CCN(Cc2ccc3c(c2)OCO3)CC1 | / | / | / | -6.6% | 56.2µM* | /
Cc1nn(-c2ccccc2)c(C)c1/C=N/n1c(-c2ccncc2)n[nH]c1=S | -19.2 | -12.1% | 10.6% | ? | 2.24µM* | ?
CCn1c(-c2csc(-c3ccc(Cl)cc3)n2)n[nH]c1=S | 0.4 | -9.2% | 49.5% | 6.2% | ? | -3.2%
C=C(C)C(=O)Nc1cccc(C2=NOC3(C2)C[C@H](C(N)=O)N(C(=O)CC)C3)c1 (stereo not given in full) | -16.6 | -22.3% | 10µM* | 3.55µM* | ? | 7.94µM*
O=[N+]([O-])c1cccc2c3c([nH]c12)CCCC3 | 9.4 | -2.3% | ? | ? | 8.91µM* | -29.2%
O=C(N/N=C/c1cc([N+](=O)[O-])ccc1O)C1CCCCC1 | -6.6 | -2.9% | 31.5% | -32.6% | 10.5%[59 µM] | -19.7%
O=C(CCN1CCCC1)c1cccs1 | -2.8 | 10.6µM* | 39.2% | 24.6% | 25.1µM* | -2.7%
CC(C)Cn1c(-c2ccc(S(=O)(=O)N3CCCC3)cc2)csc1=Nc1ccccc1 | / | / | -16.4% | ? | 8.91µM* | ?
Cn1c(=O)c(Nc2ccc(O)cc2)c2c3c(cccc31)C(=O)c1ccccc1-2 | ? | ? | 17.8µM* | 6.31µM* | 12.6µM* | 7.94µM*
COc1cccc(CNc2ccc3[nH]c(=O)[nH]c3c2)c1OCc1ccccc1F | 2.1 | -5.3% | 31.6µM* | 28.2µM* | 44.7µM* | 44.7µM*
O=C(Nc1cccc2ccccc12)c1ccc([N+](=O)[O-])cc1 | -1.6 | -1.4% | 17.2% | -35.2% | / | 3.7%
Cc1ccc(S(=O)(=O)N2CCN(C(=O)/C=C/c3ccco3)CC2)cc1 | -3.4 | -19.5% | ? | 50.1µM* | 44.7µM* | 79.4µM*
C=CCOC(/C=C/c1ccccc1)CC (stereo not given) | / | / | 31.5% | / | / | -7.6%
COC(=O)C1CCN(C(=O)CCC2CCCCC2)CC1 | 2.6 | -6.6% | 27.8% | 14.1% | 7.08µM* | -2.8%
Cc1ccc(S(=O)(=O)CC(=O)N2CCN(c3nc4c(F)cccc4s3)CC2)cc1 | / | / | 25.6% | -12.0% | -17.1%[59 µM] | -14.3%
CCOC(=O)N1CCC(Nc2c(-c3ccccc3)c(=O)c2=O)CC1 | -4.6 | -6.0% | 14.4% | -13.7% | 56.2µM* | -17.7%
O=C(OCc1nnc(-c2ccccc2)o1)c1ccc(CO)cc1 | 4.9 | -12.1% | 26.2% | -4.5% | -3.1% | 1.4%
SMILES | PI5P4Ka inh | PLK1 PBD block | HP1b binding inh | BAZ2B block | G9a inh | JMJD2A Tudor
S=c1[nH]nc(-c2cccc(Br)c2)o1 | / | -20.2% | 10.2% | -7.7% | 1.78µM* | ?
C/C(=N\N1C(=O)CSC1=S)c1ccc(Br)cc1 | -26.1 | 5.32µM* | -23.5% | ? | 39.8µM* | -30.8%
Cc1ccc(S(=O)(=O)N2CCN(C(=O)c3ccco3)CC2)cc1 | 0.4 | -25.4% | -8.4% | -12.8% | -4.4% | ?
O=S(=O)(c1ccc2c(c1)OCCO2)N1CCN(S(=O)(=O)c2ccc(Cl)cc2F)CC1 | / | / | / | / | / | -8.2%
Cc1ncc(CO)c(/C=N/NC(=O)c2cc(Br)ccc2O)c1O | 1.1 | -10.1% | 39.3% | 11.2µM* | -40.0% | 79.4µM*
COc1c(C=O)c(O)cc2c1C(=O)c1ccccc1C2=O | / | / | / | / | 5.01µM* | /
CC(C)OCCCn1c(SCc2cccc(Br)c2)nc2c(sc3ccccc32)c1=O | / | / | 32.8% | -9.0% | 5.1%[59 µM] | -12.0%
COc1ccccc1/C=C/CN1CCC(Oc2ccc(C(=O)N3CCCCC3)cc2)CC1 | -2.7 | -7.3% | -12.3% | ? | / | ?
CCn1c2ccccc2c2cc(CN3CCN(S(=O)(=O)CC)CC3)ccc21 | / | / | / | 20µM* | 11.2µM* | /
CC(=O)c1ccc(NC(=O)COc2ccccc2-c2nc(-c3ccc(C)cc3)no2)cc1 | / | / | 27.4% | -11.8% | ? | -14.9%
Cc1ccc(C)c(N2CCN(C(=O)Cn3c(-c4cccs4)cc4ccccc43)CC2)c1 | / | / | 8.5% | -15.5% | -7.1%[59 µM] | -28.1%
COC(=O)CN1C(=O)[C@@H]2[C@H](C1=O)[C@@H]1CC(C(=O)OC)=C[C@@H](C(=O)OC)C3C1=C(C(=O)[C@]3(C)NC(=O)c1ccccc1)[C@@H]2C (stereo not given in full) | / | / | 30.3% | / | / | -13.1%
CCN(c1ccc(NC(=O)COC(=O)c2cccs2)cc1)C(C)C | -6.3 | -3.2% | ? | ? | 11.2µM* | 44.7µM*
O=C(O)CC1CCC(=C(Cl)Cl)C1 (stereo not given) | / | -28.0% | 11.8% | ? | 44.7µM* | -21.4%
CC(Oc1ccccc1F)c1nnc(SCC(=O)N(c2ccccc2)C2CCS(=O)(=O)C2)o1 (stereo not given) | 2.8 | -2.5% | 39.8% | / | / | -8.4%
CCc1ccccc1NC(=O)CN(c1ccccc1)S(=O)(=O)c1ccsc1C(=O)OC | / | / | -10.3% | -7.9% | 17.4%[59 µM] | -10.7%
Cc1cc(C)cc(NC(=S)/C(=C(\[O-])c2ccc(Cl)cc2Cl)[n+]2ccccc2)c1 | -10.2 | 29.9µM* | -8.0% | ? | ? | 0.7%[11.4 µM]
CCN(CC)C(=O)C1=C(C)N(Cc2ccccc2)C(=O)C(CC(=O)NCCN2CCOCC2)C1 (stereo not given) | -7.5 | -0.7% | / | / | / | /
COc1ccccc1-c1cc(C(=O)NCCc2ccccc2)no1 | -2.9 | 26.7µM* | 30.8% | 2.6% | 9.0%[59 µM] | ?
CCN(CC)S(=O)(=O)c1ccc(N2CCCC2)c(NC(=O)c2ccc(OC)cc2OC)c1 | 1.0 | 0.2% | 17.9% | -32.5% | 28.2µM* | -32.2%
Cc1ccc(C(=O)NCCc2ccc(S(N)(=O)=O)cc2)o1 | -0.6 | -5.9% | 6.0% | -11.1% | 4.0% | -2.1%
COc1ccc(-c2[nH]c3c(c2-c2c(-n4cccc4)n(C)c(=O)[nH]c2=O)c(=O)[nH]c(=O)n3C)cc1F | / | / | 50.9% | -19.4% | -2.9%[59 µM] | -1.0%
COc1cc(NC(=O)CCc2nnc3ccc(N4CCN(C)CC4)nn23)cc(OC)c1 | 2.7 | -9.1% | 21.7% | ? | 1.9% | -12.4%
